T cruzi growth-1: T. cruzi proliferation inhibition; T. cruzi beta-gal in NIH3T3, GalScreen luminescence, 90 h; AID 624255; inhibition, % at 8.34 µM; 77,000 compounds, 5.9% hits;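 active = mean inhibition above about 93%, with at least 55% of replicates each passing it, limit read from the data, passing the limit was not always enough; inconclusive = only one of those two conditions holds; inactive = neither condition holds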
Pf Dd2 growth: P. falciparum Dd2 growth inhibition; SYBR Green, 72 h; active compounds read low; activity change, % at 10 µM; 94,000 compounds, 2.3% hits; in the data active = activity change below about -80%; inconclusive = no clear call, values can overlap the other calls
C diff growth: C. difficile growth inhibition | AID 1259249 | growth activity, negative = inhibition, % at 16 µg/mL (by protocol) | Clostridium difficile clinical isolate growth, OD600, 24 h; active compounds read low | 86,000 compounds, 0.25% hits;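 active = mean growth activity at or below -80% and every replicate also at or below -80%; inconclusive = mean at or below -80% but some replicate above -80%; inactive = mean growth activity above -80%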
T cruzi growth-2: inhibitors of T. cruzi proliferation; shares compounds with T cruzi growth-1; T. cruzi beta-gal in NIH3T3, GalScreen luminescence, 90 h; AID 651739; 5,600 compounds, 72% hits; inhibition, % at 8.35 µM;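 active = mean replicate inhibition above about 95% and at least 55% of replicates individually reaching it, limit read from the data; inconclusive = only one of the two criteria is met; inactive = neither criterion is met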
T cruzi growth-3: Trypanosoma cruzi proliferation inhibition | shares compounds with T cruzi growth-1 | T. cruzi beta-gal in NIH3T3, GalScreen luminescence, 90 h | inhibition, % at 2.09 µM | 5,600 compounds, 21% hits;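 active = mean inhibition above about 95%, with at least 55% of replicates also reaching it, limit read from the data; inconclusive = meets just one of the two conditions; inactive = meets neither condition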
3T3 cytotox: NIH/3T3 (mouse) viability loss; shares compounds with T cruzi growth-1; NIH/3T3 viability, CellTiter-Glo ATP luminescence, 90 h; cytotoxicity (signal decrease), % at 8.35 µM; 5,600 compounds, 14% hits;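 active = mean signal decrease across replicates above about 35% based on untreated-well scatter, with enough replicates individually passing, limit read from the data; inconclusive = no rule stated though some were filed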
3T3 cytotox 2: NIH/3T3 (mouse) viability loss. shares compounds with T cruzi growth-1. NIH/3T3 viability, CellTiter-Glo ATP luminescence, 90 h. inhibition, % at 24.9 µM. 5,600 compounds, 56% hits. AID 651744;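 active = mean loss of cell viability signal at or above a set limit, and enough replicates individually reaching it; inconclusive = meets only the mean limit or only the replicate share; inactive = meets neither condition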
A number is an active result; n = inactive; u = inconclusive; x = no result given. Sampled rows, rich in hits. Any-hit rate of the full collection: about 6.7%.

SMILES | T cruzi growth-1 | Pf Dd2 growth | C diff growth | T cruzi growth-2 | T cruzi growth-3 | 3T3 cytotox | 3T3 cytotox 2
CC(=O)N1[C@H](C(=O)NC2CCC2)[C@@H](CO)[C@@H]2Cn3c(ccc(-c4ccc(F)cc4)c3=O)[C@@H]21 | n | x | n | x | x | x | x
O=C(C[C@@H]1CC[C@H]2[C@@H](COC[C@H](O)CN2Cc2ccc3c(c2)OCO3)O1)Nc1ccc(-c2ccccc2)cc1 | u | n | n | 102.9 | n | n | 91.7
O=C(Nc1ccccc1F)N1C[C@@H]2[C@H](c3ccccc31)[C@H](CO)N2C(=O)C1CCOCC1 | 107 | n | n | n | n | n | n
Cc1cccc(-c2ccc([C@H]3[C@@H](CO)N4CCCCN(C(=O)c5cccnc5)C[C@H]34)cc2)c1 | 114 | n | n | 96 | n | n | u
COCC#Cc1ccc2c(c1)O[C@H](CN(C)Cc1ccc(F)cc1)[C@@H](C)CN([C@H](C)CO)S2(=O)=O | n | n | n | x | x | x | x
C[C@@H]1CCCCO[C@@H](CN(C)C(=O)Nc2ccc(F)cc2)[C@H](C)CN([C@@H](C)CO)C(=O)c2cc(NS(=O)(=O)c3ccc(F)cc3)ccc2O1 | n | n | n | x | x | x | x
COc1ccc(NC(=O)N[C@H]2CC[C@@H](CCNC(=O)CN3CCOCC3)O[C@H]2CO)cc1 | n | n | n | x | x | x | x
Cc1cccc(-c2ccc([C@@H]3[C@H]4CN(C(=O)c5cccnc5)CCCCN4[C@H]3CO)cc2)c1 | 104 | n | n | n | n | n | 42
C[C@@H]1CN([C@H](C)CO)C(=O)Cc2cc(NS(=O)(=O)c3ccc(Cl)cc3)ccc2O[C@H]1CN(C)CC1CCCCC1 | 106 | n | n | 96 | u | n | 106
C[C@@H]1CN([C@H](C)CO)C(=O)c2cc(NS(=O)(=O)c3ccc(Cl)cc3)ccc2O[C@@H](C)CCCCO[C@H]1CN(C)S(=O)(=O)c1cccs1 | n | n | n | x | x | x | x
C[C@@H]1CCCCO[C@@H](CN(C)S(=O)(=O)c2cccs2)[C@@H](C)CN([C@H](C)CO)C(=O)c2cc(NS(=O)(=O)c3ccccc3)ccc2O1 | n | n | n | x | x | x | x
O=C(C[C@@H]1C[C@H]2c3cc(NC(=O)NC4CCCC4)ccc3O[C@H]2[C@H](CO)O1)NCc1ccc(-c2ccccc2)cc1 | 100.4 | n | n | 104.8 | u | n | 51.4
CCCNC(=O)N1C[C@@H](C)[C@@H](OC)CN(C)C(=O)c2cc(NC(C)=O)ccc2OC[C@H]1C | n | n | n | x | x | x | x
COc1ccc2c3c(n(C)c2c1)[C@H](CO)N(Cc1ccccc1Cl)CC31CCN(C(=O)CC2CC2)CC1 | x | n | n | x | x | x | x
CCCC(=O)Nc1ccc2c(c1)C(=O)N(C)[C@@H]1CC[C@H](CC(=O)NCC3CC3)O[C@@H]1CO2 | n | n | n | x | x | x | x
C[C@H](CO)N1C[C@H](C)[C@H](CN(C)Cc2ccncc2)Oc2c(NC(=O)Nc3cccc4ccccc34)cccc2C1=O | n | n | n | x | x | x | x
C[C@@H]1CCCCO[C@@H](CN(C)CC2CCCCC2)[C@H](C)CN([C@@H](C)CO)C(=O)c2cc(NC(=O)Nc3ccccc3)ccc2O1 | 105 | n | n | 101 | n | n | 104
C=C[C@@H](COC(C)=O)N(Cc1ccccc1[N+](=O)[O-])S(=O)(=O)c1ccc(Br)cc1 | x | x | n | x | x | x | x
COc1ccc(C#Cc2cnc3c(c2)C(=O)N([C@H](C)CO)C[C@@H](C)[C@H](CN(C)C(=O)c2ccccc2F)O3)cc1 | n | n | n | x | x | x | x
O=C(C[C@H]1CC[C@@H]2[C@H](COC[C@H](O)CN2Cc2ccc3c(c2)OCO3)O1)N1CCOCC1 | n | n | x | x | x | x | x
CN1C(=O)c2cc(NC(=O)c3cnccn3)ccc2OC[C@@H]2O[C@H](CC(=O)N[C@H]3CCN(Cc4ccccc4)C3)CC[C@@H]21 | 109.5 | n | n | 95.2 | u | n | n

Screening data from PubChem BioAssay.
